# A number with no mark means an inactive call. No rule for the calls is given here.
# B1: design_600_24101276-ad9d-4944-b73e-53bb160363ad_1965_dldesign_0_cycle1_af2pred (protein)
# chain: SEELEKVAKEAKEAAKERIEYAKKAAEANPALAETAKRMIEGAKELAKKVEKYAKEGDLKKAERERLRIESRKEQAKETLKKL
# B2: design_600_24101276-ad9d-4944-b73e-53bb160363ad_1688_dldesign_0_cycle1_af2pred (protein)
# chain: GLKEEGKKKIKEIKELAKKALENPEKAEEYVKKARELAKEVAEKLPELGKEAAEAAQEALENRAEGKAKLAREK
# B3: design_600_24101276-ad9d-4944-b73e-53bb160363ad_1035_dldesign_0_cycle1_af2pred (protein)
# chain: EKLEEAEKERDKAVDKLAALVAKALGPEAGAKARAAAKKGLAALKAVVAEAAKTSGLTAELAKALHEVYQATAEAELLKKK
# B4: design_600_24101276-ad9d-4944-b73e-53bb160363ad_1238_dldesign_0_cycle1_af2pred (protein)
# chain: AVKEQAKALAEAGLKADVETAKKYAAAAVLLAFDSSDTEDVKYAAELLKKAAKEATDPEKKEAFERAARVVERAAEDMRKAEER
# B5: design_600_24101276-ad9d-4944-b73e-53bb160363ad_2244_dldesign_0_cycle1_af2pred (protein)
# chain: MEEEKKKEEKKKELKEKLKELEKKAEEAAKAAKADPAHLPELAAVAQELYQLSAEAEFEGDKETAEKAKEVARKAREVGKAARAA
# B6: design_600_24101276-ad9d-4944-b73e-53bb160363ad_2105_dldesign_0_cycle1_af2pred (protein)
# chain: NMEEAKKLLKETEKAAKKAVEIAGEEAKPAAEKAIKVAEKFLKYGDVEALKDILAATKAYLAKVEAEKAAAA
# B7: design_600_24101276-ad9d-4944-b73e-53bb160363ad_1759_dldesign_0_cycle1_af2pred (protein)
# chain: GEEASKKAKEDAKLVSEAAKYAKEAGKYAKKIAELKPEKAEEAKKIKEKSAKLLYELADNIEDEEKAKEYLDEIKKLYKEAEELYKEA
# B8: design_600_24101276-ad9d-4944-b73e-53bb160363ad_2181_dldesign_0_cycle1_af2pred (protein)
# chain: MSAAADAQLLLERAEQALAAAEANPELAPAANERIAAAAERLLGPEAAAALRAIAEEHADDPVAAVRAQYEYVAALAEKAEA
# B9: design_600_24101276-ad9d-4944-b73e-53bb160363ad_1440_dldesign_0_cycle1_af2pred (protein)
# chain: SEKVKKDSEAIRKLVKAVKEAGKAAKAAAKAAPEVAAVAEAAQKASAQLVFEALDEENIEEAAKKAEEAIKAAAEAVKAAAKAAK
# B10: design_600_24101276-ad9d-4944-b73e-53bb160363ad_1283_dldesign_0_cycle1_af2pred (protein)
# chain: EEEKKEIAKKTEEYYKELLKVAKEVAAKDPSKKPELAKLTDEAAQYVAEAKAGLNPEEALEKVKKLLEEAKKIA
# B11: design_600_24101276-ad9d-4944-b73e-53bb160363ad_1872_dldesign_0_cycle1_af2pred (protein)
# chain: HSEEELKLLERMREIRKRAKEAVKLLKELGEKELGEKYAKEIADLLYQSIDDPENQEKYVEEAEAKAEELEKLAEEAKKKAEE
# B12: design_600_24101276-ad9d-4944-b73e-53bb160363ad_1404_dldesign_0_cycle1_af2pred (protein)
# chain: SLKEEIKNKEKSGKNNVEAAKMAAEEGDITFAKSAIAAAKKAIEQLKELAKKATPEVAKEGKEAAEKLEKEREEAEKLLKKKEA
# B13: design_600_24101276-ad9d-4944-b73e-53bb160363ad_1126_dldesign_0_cycle1_af2pred (protein)
# chain: SEEAKKLLEELKKAAEEAIAKAKELEKEDPAKAAEYAKKALKELRAKGKEIAELDPAFAPEAGAEVQKVQEYRAEAEAKALRKK
# B14: design_600_24101276-ad9d-4944-b73e-53bb160363ad_2022_dldesign_0_cycle1_af2pred (protein)
# chain: MKEEAKKLAKEAKEKAKEGAANPAYKKAITLYNEALADFRAAEATGSKEAFEEGKEYFKKAEEEEKKVKEKLEKE
# B15: design_600_24101276-ad9d-4944-b73e-53bb160363ad_1967_dldesign_0_cycle1_af2pred (protein)
# chain: GNKKLAAELLKKSIEYFIEAVKSKKLSTASGYASKSAVYFAKAVYVGTGVPPEVAYKVRLIVLEIGLKAIEKRQEELKKKE
# B16: design_600_24101276-ad9d-4944-b73e-53bb160363ad_769_dldesign_0_cycle1_af2pred (protein)
# chain: NEELIKFKAKAYSTAYSTAHTVAAAEKIAKTGTPEEAAKAKAAAAKALARLKEVGKEAKKKGPEYAKAFEEAAKEGEKVLKELLA
# B17: design_600_24101276-ad9d-4944-b73e-53bb160363ad_591_dldesign_0_cycle1_af2pred (protein)
# chain: AEAEYKKAKELLKKAKEALKKNPEEALKLAKEAVEAAKKAAEADPSLAPELGKYAQEALQIISEARFKIS
# B18: design_600_24101276-ad9d-4944-b73e-53bb160363ad_2321_dldesign_0_cycle1_af2pred (protein)
# chain: AQKAKNEAESLLTRAEQALEAGVSGDAEQAKKAAEKIEEYAKKAEEIGKKYPEVKEYAEKKAEEIKELAKKAKEAAKKK
# B19: design_600_24101276-ad9d-4944-b73e-53bb160363ad_1928_dldesign_0_cycle1_af2pred (protein)
# chain: GALEEAKKVIEDARDKLSAVAAKKSPEYAKEVADNLEKVAKGEGVKEHATRAAEVLAEADPENAAELKKYLAEAVQTYLQLRAEAEK
# B20: design_600_24101276-ad9d-4944-b73e-53bb160363ad_1891_dldesign_0_cycle1_af2pred (protein)
# chain: GLEEEKKAVEEQKKKVEETGKKALEMAKSGEKAEEGLESLKKLIEETKEFAKKSKLKALAAEVTQLALEKLSEAKFELSKSKA
# B21: design_600_24101276-ad9d-4944-b73e-53bb160363ad_1889_dldesign_0_cycle1_af2pred (protein)
# chain: MAEKEALIAELKAKAAEAKAKGAAGSAGEQFQWDVIAAGYEKGAEAAKKAKTAEEAKKAAKEAVEKAKRVAEHIKKSEEEAEKRA
# B22: design_600_24101276-ad9d-4944-b73e-53bb160363ad_894_dldesign_0_cycle1_af2pred (protein)
# chain: MTVEEYLKQAKEAGEEAIKILKETAKKDPSSKDVADMLIKAVETTLKEGSEKAKKEGAEKAKQLLEKMKLGLRTAKRLLENVERSE
# B23: design_600_24101276-ad9d-4944-b73e-53bb160363ad_1181_dldesign_0_cycle1_af2pred (protein)
# chain: AAEEEIKKAITEAKDAALDSAYIAAKDPSKAAEAEAAYNAALGKLEEALKVLDEETRKKAIQSVKNIRDSTYEASKKSLKS
# B24: design_600_24101276-ad9d-4944-b73e-53bb160363ad_1742_dldesign_0_cycle1_af2pred (protein)
# chain: MEEKYKKAKELLEKAKEEFKKGNYEKALKLAAESVALGYEALGDEEEAKKAKEKAEEALKNPETLGAVAGELLAEAKGLVHLLEIKIN
# B25: design_600_24101276-ad9d-4944-b73e-53bb160363ad_1044_dldesign_0_cycle1_af2pred (protein)
# chain: MTPEERKALALKEQAEHTAKAGKKLGAKDPEAALKAAERLKKLAERAKKTGTEEGKEAAKLAEEYAKELEKLAKKAKE
# B26: design_600_24101276-ad9d-4944-b73e-53bb160363ad_1344_dldesign_0_cycle1_af2pred (protein)
# chain: SFKKEAAIESSKELLDQAVAAAKADPARATEIAKTGLKKATERAKKAGEEAYKTVKEYGEKLLAEVEAAAKAAA
# B27: design_600_24101276-ad9d-4944-b73e-53bb160363ad_953_dldesign_0_cycle1_af2pred (protein)
# chain: DAKKAAADALVATAAAEDPSLKPLAQEVADKAIASEDGLKAAKEGMTALAKKYPEYAKAFAAAMQAFYETYNEAEFKKKKA
# B28: design_600_24101276-ad9d-4944-b73e-53bb160363ad_2211_dldesign_0_cycle1_af2pred (protein)
# chain: SEAYEEAKKEAEAAVKALKELAKEKPEAKEKAEKLIKRVEEELKKAEEGNEEAARIAKGSIEARKLAAESVLKT
# B29: design_600_24101276-ad9d-4944-b73e-53bb160363ad_2225_dldesign_0_cycle1_af2pred (protein)
# chain: MSEGLKEAAKELVEELRETIATKSPEQARGELTLARSSAKSIEKLDPESGKELLAKVEELEKELEAKAAA
# B30: design_600_24101276-ad9d-4944-b73e-53bb160363ad_2034_dldesign_0_cycle1_af2pred (protein)
# chain: DEKVKKAKEEAEKISKEGVELAKKGAENPEKYEEYEKKAKELFDKAMAIAKEVAKENPEGGAKIAEIVHTLRAEAKAVIAKIK
# B31: design_600_24101276-ad9d-4944-b73e-53bb160363ad_1012_dldesign_0_cycle1_af2pred (protein)
# chain: VEELVKKAAEKKEKAVELIDEGKLEEAEKEAEELKKLAEEIKKKDPKLGEEALKGARALKRLIKEAKEAEEK
# B32: design_600_24101276-ad9d-4944-b73e-53bb160363ad_768_dldesign_0_cycle1_af2pred (protein)
# chain: AEDLKKAIEKIKKEVGEEAAKLVGEALKAKQAAADDPSLAETQLKKVEELEKEAKKLDPKAAKLVSKIKKVVKRMVEN
# B33: design_600_24101276-ad9d-4944-b73e-53bb160363ad_1735_dldesign_0_cycle1_af2pred (protein)
# chain: SEEEEKLREENRKIAEKERNAHVAKAAAKLVEKATPEEAVAILEKAAKAASDTEFFLALAKKVKAEGKKGVKEAVKALKKRAKEL
# B34: design_600_24101276-ad9d-4944-b73e-53bb160363ad_984_dldesign_0_cycle1_af2pred (protein)
# chain: AKEEDLKKAEEELKKFAEEAAKELKEAGAKKQDIESTKEYGEHRAEAVVTTSKKKGLSPEELKKLVKEAKERIKKYKENKL
# B35: design_600_24101276-ad9d-4944-b73e-53bb160363ad_2193_dldesign_0_cycle1_af2pred (protein)
# chain: SLEKEIEKLAKELKKAKELDPKTAAEELRKIAKEARKVGKEAAKKDKELAKKAAKLAQEAYEAAAEKEQQARLE
# B36: design_600_24101276-ad9d-4944-b73e-53bb160363ad_1497_dldesign_0_cycle1_af2pred (protein)
# chain: DEAHKRAKALYEEDRALQKELRKKAKEAKEMAKEFADDPVWKAKAEEASKLNLQALFDPENKETREKGEKTYEEVYKKYKELKKKK
# B37: design_600_24101276-ad9d-4944-b73e-53bb160363ad_1218_dldesign_0_cycle1_af2pred (protein)
# chain: DEEKKKKAAEALDKAAELAKKAAEDEKYLPEALKALKETAKLAGEALGAEAAHAILEARAVVKAKGKEGAKEAAEVLEELRKKVR
# B38: design_600_24101276-ad9d-4944-b73e-53bb160363ad_1809_dldesign_0_cycle1_af2pred (protein)
# chain: SMEKEEAVKRREKAIEKGEKAIEEAAKEGIEAAEKAKEVMKELKKEAEKFGKETGPEGEKAAKTIKRIAENTEHGLEAIIRREKE
# Target: VTCN1, Q7Z7D3
# Sequence (Q7Z7D3 whole entry): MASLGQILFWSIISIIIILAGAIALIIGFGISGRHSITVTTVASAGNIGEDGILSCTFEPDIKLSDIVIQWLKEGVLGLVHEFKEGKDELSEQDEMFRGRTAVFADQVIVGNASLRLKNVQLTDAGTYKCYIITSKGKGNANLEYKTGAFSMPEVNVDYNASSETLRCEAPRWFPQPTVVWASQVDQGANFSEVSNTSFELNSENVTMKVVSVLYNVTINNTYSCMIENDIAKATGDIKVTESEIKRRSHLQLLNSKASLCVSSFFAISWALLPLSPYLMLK
row,Binder,binding in a display sort
1,B1,not found
2,B2,not found
3,B3,binds (active)
4,B4,not found
5,B5,not found
6,B6,not found
7,B7,not found
8,B8,not found
9,B9,not found
10,B10,not found
11,B11,binds (active)
12,B12,not found
13,B13,not found
14,B14,not found
15,B15,not found
16,B16,not found
17,B17,not found
18,B18,not found
19,B19,not found

row,Binder,binding in a display sort
1,B20,not found
2,B21,not found
3,B22,not found
4,B23,not found
5,B24,not found
6,B25,not found
7,B26,not found
8,B27,not found
9,B28,not found
10,B29,not found
11,B30,not found
12,B31,not found
13,B32,not found
14,B33,not found
15,B34,not found
16,B35,not found
17,B36,not found
18,B37,not found
19,B38,not found
